What all share (test): NCI-60 one-dose screen, 48 h (100 = growth as untreated, 0 = no growth, -100 = all killed)
Holding throughout (conditions): 10 µM unless noted

Experiment [1] relates to SK-MEL-2 melanoma.
In experiment [2] the test system is EKVX NSCLC.
The subject of experiment [3] is SN12C renal.
In experiment [4] the test system is UO-31 renal.
Experiment [5] has as its system TK-10 renal.
Experiment [6] concerns ACHN renal.
Experiment [7] relates to A498 renal.
The subject of experiment [8] is CCRF-CEM leukemia.
The test system of experiment [9] is MOLT-4 leukemia.
For experiment [10], the system named is SR leukemia.
Experiment [11] concerns RPMI-8226 leukemia.
For experiment [12], the system named is OVCAR-8 ovarian.
Experiment [13] concerns OVCAR-5 ovarian.
The test system of experiment [14] is OVCAR-4 ovarian.
Experiment [15] concerns SK-OV-3 ovarian.
Experiment [16] concerns IGROV1 ovarian.
Experiment [17] relates to OVCAR-3 ovarian.
Experiment [18] deals with HS 578T breast.
Experiment [19] relates to NCI/ADR-RES ovarian.
Experiment [20] deals with CAKI-1 renal.

Molecules are shown by their SMILES. Compounds without any hit were thinned out: in the full panel of roughly 83,000, 20% have a hit.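 96-well plates, one dose, 48 hours. Percent growth reported; active if below 10.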 Values without a mark were called inactive. Calls of active or inactive are those of the source.

As to `CCOc1ccccc1Cn1ccnc1CCc1c(Cl)c(O)cc(O)c1C(=O)OC`, the growth in experiment [1] was 87.5%; in [2], 101%; in experiment [3], 96.9%; in experiment [4] it was 78.9%; in experiment [5], 90.4%; in experiment [6], 98.3%. For the same compound, the growth in experiment [7] was 114%; in experiment [8], 93.6%; in [9] it was 91.9%; in experiment [10] it was 91.5%; in experiment [11], 86.9%; in [12] it was 97.7%. Also, the growth in experiment [13] was 95.8%; in experiment [14], 114%; in experiment [15], 91.9%; in experiment [16] it was 94.8%; in experiment [17], 106%; in experiment [18], 107%. The growth in experiment [19] was 93.5%.
For the compound `COC(=O)c1nc(-c2ccc(C)cc2)oc1S(=O)(=O)c1cccc(OC)c1`, the growth in experiment [1] was 95.9%; in [2], 100%; in experiment [3], 85%; in experiment [4] it was 90.3%; in experiment [5], 64.8%; in [6], 42.8%. For the same compound, the growth is 102% in experiment [7]; -9.09% (active) in experiment [8]; -7.44% (active) in experiment [9]; 0.69% (active) in experiment [10]; 94.2% in [11]; 93% in experiment [12]. Moreover, the growth is 92.1% in [13]; 107% in experiment [14]; 105% in [15]; 81.5% in experiment [16]; 77.8% in [17]; 110% in [18]. The growth in experiment [19] was 103%.
Consider `Nc1n[nH]c2cccc(C#Cc3cccc(C(=O)Nc4cc(C(F)(F)F)cc(C(F)(F)F)c4)c3)c12`, for which the growth in experiment [1] was 72.2%; in [2], 92%; in experiment [3] it was 61.1%; in experiment [4] it was 42.5%; in [5], 109%; in experiment [6], 76.3%. For the same compound, the growth was 89.3% in experiment [7]; 12.1% in [8]; 35.4% in experiment [9]; 49.7% in [10]; 52.6% in [11]; 82.9% in experiment [12]. Also, the growth in [13] is 75.9%; in experiment [14], 85.4%; in experiment [15] it was 109%; in experiment [16], 45.7%; in [17], 90.6%; in experiment [18], 54.9%. Besides, the growth in experiment [19] is 74.2%.
Take `CCn1cc(C(=O)NNC(=S)Nc2ccc(C)cc2)c(=O)c2ccc(C)nc21`: the growth was 104% in experiment [1]; 101% in experiment [2]; 88.6% in experiment [3]; 78.9% in experiment [4]; 100% in [5]; 95.5% in [6]. For the same compound, the growth in experiment [7] was 76.4%; in experiment [8], 90.7%; in experiment [9], 102%; in experiment [10], 104%; in experiment [11], 98.9%; in experiment [12], 95.6%. Besides, the growth in [13] was 107%; in [14] it was 102%; in [15] it was 106%; in experiment [16], 95.7%; in experiment [17], 103%; in [18], 95.8%. In experiment [19], the growth was 95.6%.
As to `CN(C)S(=O)(=O)c1cccc(C(=O)Nc2nc(-c3ccc(F)c(F)c3)cs2)c1`, the growth in experiment [1] is 32.2%; in experiment [2] it was 48.7%; in experiment [3], 62.9%; in experiment [4], 38.7%; in experiment [5], 81.2%; in [20] it was 97.1%. Also, the growth was 46.3% in experiment [7]; 39.6% in [8]; 28.2% in experiment [9]; 41% in experiment [10]; 63.2% in experiment [11]; 48.9% in experiment [12]. Also, the growth in [13] is 86.1%; in experiment [14], 37.2%; in [15] it was 108%; in experiment [16], 41.6%; in experiment [17] it was 70.8%; in [18] it was 107%. In addition, the growth in experiment [19] was 22.5%.
Turning to `[O-]/[N+](=C\c1ccc(-n2cc(Cc3ccccc3Cc3cn(-c4ccc(/C=[N+](/[O-])c5ccccc5)cc4)nn3)nn2)cc1)c1ccccc1`, the growth in [1] is 111%; in experiment [2], 96.8%; in experiment [3] it was 101%; in experiment [4], 93.3%; in [5], 121%; in experiment [20] it was 98.8%. Further, the growth in experiment [7] is 83.3%; in experiment [8], 103%; in [9], 89.5%; in experiment [10] it was 95%; in [11], 103%; in experiment [12] it was 103%. In addition, the growth in experiment [13] is 112%; in [14], 99.3%; in [15], 106%; in experiment [16], 95.4%; in experiment [17], 102%; in experiment [18], 110%. In addition, the growth in [19] is 97.6%.
Take `c1ccc(Cn2cc3c(c2)-c2oncc2CC3)cc1`: the growth in experiment [1] was 53.9%; in experiment [2], 41.4%; in experiment [3], 47.8%; in [4] it was 41.6%; in [5], 77.1%; in [20], 47%. In addition, the growth in experiment [7] was 44.6%; in experiment [8], 6.94% (active); in [9], 53.6%; in experiment [11] it was 8.25% (active); in [12] it was 36.4%; in [13], 25.1%. In addition, the growth is 64.1% in [14]; 13.5% in [15]; 34.9% in [16]; -23.8% (active) in [17]; 1.9% (active) in experiment [18]; 0.523% (active) in experiment [19].
Take `NC(=O)CSc1oc(-c2ccccc2)nc1S(=O)(=O)c1ccc(Br)cc1`: the growth in experiment [1] was 99.2%; in [2], 95.4%; in [3] it was 65.7%; in experiment [4], 59.7%; in [5], 82.1%; in [20], 87.9%. The growth in experiment [7] was 61.4%; in [8], 110%; in [10], 79.3%; in [11] it was 81.1%; in experiment [12] it was 49.4%; in experiment [13], 109%. Also, the growth in experiment [14] was 45.4%; in experiment [15] it was 88.3%; in experiment [16], 93%; in [17] it was 62.5%; in experiment [18], 56.1%; in experiment [19] it was 86.4%.

The values above are taken from PubChem BioAssay (NCI).
